Compound activity as filed in PubChem.
SARS PLpro yeast – qHTS of Yeast-based Assay for SARS-CoV PLP; S. cerevisiae expressing SARS-CoV PLpro, growth rescue; Potency, µM (series often up to 32.9 µM), without a hit: at the top dose activity, positive = growth rescue, most hits filed as activators; 330,000 compounds, 0.19% hits; AID 485353, 2010; calls by dose curve; further: potency means the concentration at half of the fitted maximal effect; 0% is about no effect; nearly all actives have a fitted effect of over 55% in size
Pf growth 48h – Primary qHTS for delayed death inhibitors of the malarial parasite plastid, 48 hour incubation. P. falciparum luciferase growth in erythrocytes, 48 h. Potency, µM (highest dose often 28.7 µM), for inactives: at the top dose activity change, negative = inhibition, actives largely listed as inhibitors. 310,000 compounds, 5.9% hits. AID 504832, 2011; further: potency means the concentration at half of the fitted maximal effect; on the % scale 0 is the no-effect control and ±100 the full control effect
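Luminescence readout; reporter = integrated firefly luciferase in P. falciparum. RBC culture at 2% hematocrit, 0.1% parasitemia final, 37 C/5% CO2; decreased signal taken as growth inhibition.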
CHX counter – Cycloheximide Counterscreen for Small Molecule Inhibitors of Shiga Toxin | cell reporter, cycloheximide protein synthesis inhibition counterscreen | 300,000 compounds, 12% hits | max response, %; in the data active means max response mostly above about 13%, no sharp cut-off; inactive means mostly below about 14%; further: read at 38.3 µM for the half of the compounds with a filed dose; 0% is about no effect
NS1 function inh – qHTS Assay for Inhibitors of Influenza NS1 Protein Function; Potency, µM (series often up to 46.1 µM), for the others: at the highest dose activity, positive = more growth; 270,000 compounds, 0.4% hits; AID 2326, 2010; calls by dose curve; further: potency means the concentration at half of the fitted maximal effect; actives are rising curves; nearly all actives have a fitted effect of over 50% in size
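S. cerevisiae expressing influenza A NS1, grown in glucose, washed, then diluted 1:100 into pH 6.0 -URA galactose medium with 23 nl compound. Growth recovery read as OD600; NS1-free strain serves as control.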
Pf growth 96h – Primary qHTS for delayed death inhibitors of the malarial parasite plastid, 96 hour incubation; Potency, µM (series often up to 28.7 µM), without a hit: top-dose activity change, negative = inhibition, most hits filed as inhibitors; 320,000 compounds, 6.9% hits; P. falciparum luciferase reporter growth, 96 h; further: potency means the concentration at half of the fitted maximal effect; on the % scale 0 is the no-effect control and ±100 the full control effect
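Delayed-death screen, second-generation endpoint: infected erythrocytes, 2% hematocrit, 0.05% parasitemia final; 96 hours at 37 C, 5% CO2; luciferase detection reagent; luminescence decrease equals reduced growth.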
Shiga inhibitor – A qHTS for Small Molecule Inhibitors of Shiga Toxin | AID 2315, 2010 | Vero cells, Shiga toxin protein synthesis inhibition reporter | inhibition, % at 38.7 µM | 290,000 compounds, 9.2% hits; in the data active means inhibition mostly above about 28%, no sharp cut-off; inactive means mostly below about 43%; further: 0% is about no effect
* marks the source's active call; other numbers are inactive results; i = inactive; ? = inconclusive; . = no result shown; [ ] = dose if it differs, or a comment. In the library only some 21% were active in any assay of this set; here they are far more common. Unless noted, the call rests on the fitted dose curve; in most records, active means well fitted inhibition curve with a large enough effect; inconclusive means small, poorly fitted or top-dose-only effect, or another doubt; inactive means no such curve, though single readings can be large or run the other way.

SMILES | SARS PLpro yeast | Pf growth 48h | CHX counter | NS1 function inh | Pf growth 96h | Shiga inhibitor
O=C(CSc1ccc(-c2cccs2)nn1)NCCc1ccccc1 | 2% | 8% | -4 | 5% | 2.9µM* | -15
COC(=O)c1cc(O)cc(OC)c1C(=O)c1c(O)cc(C)cc1O | 1% | ? | -4 | 5% | 5.2µM* | -11
Cc1ccc(Cl)c2c1NC(=O)C2=O | -12% | . | . | . | . | .
COC(=O)c1ccc2nccnc2c1 | 1% | 10% | 1 | -3% | 19% | 5
COc1ccc(-n2nc(C(=O)NCC(=O)NCCCN3CC(C)CC(C)C3)c3ccccc3c2=O)cc1Cl (stereo unspecified) | 1% | 6.6µM* | -8 | -5% | 29% | -10
Cc1ccccc1-c1nc2ccccc2o1 | 0% | . | 11 | 2% | 6% | -3
CCOC(=O)c1sc(=NC(=O)c2ccc(OC(C)C)cc2)n(C)c1C | -2% | 0% | -6 | . | 0% | -8
CC(NC(=O)C(=O)N1CCCCC1)C(c1cccs1)N1CCN(c2ccccc2F)CC1 (stereo unspecified) | 1% | ? | 4 | -15% | 1.3µM* | -3
COC(=O)c1ccc(CSc2nnc(Nc3ccc(OC)cc3)s2)o1 | -18% | -23% | -4 | -8% | ? | -40
COC(=O)c1ccc(C(=O)OC)c(NC(=S)N2CCCC(CO)C2)c1 (stereo unspecified) | 1% | 5%[5.75 µM] | 1 | . | ? | 28
CCC1(c2ccccc2)CCC(=O)NC1=O (stereo unspecified) | . | 19µM* | -3 | . | ? | -6
O=C(NCCc1ccccc1Cl)C1CCN(S(=O)(=O)c2cccs2)CC1 | -13% | -19% | 1 | 8% | . | -15
O=C(Nc1ncn[nH]1)c1ccccc1O | 0% | 80% | 0 | -4% | 94% | 1
O=C(Nc1nc2c(F)cc(F)cc2s1)C1CC1 | -1% | 86% | 44* | -31% | 83% | 85*
Cc1ccc2occ(C(=O)c3ccco3)c(=O)c2c1 | -18% | 28% | 18 | 11% | 4% | 48*
COc1ccc(NC(=O)Nc2ccon2)cc1OC | -7% | -5% | -3 | 5% | 0% | -8
O=C(CSc1nnc2ccccn12)N1CCc2ccccc21 | -7% | 218% | 20* | . | 202% | 62*
CC(C)c1cc2c(c(O)c1O)[C@@]1(C(=O)O)CCCC(C)(C)[C@@H]1CC2 | . | . | 4 | . | . | 11
COc1ccccc1/C=C1\CCC(C2CCCC2)C1=O (stereo unspecified) | 5% | 57% | 34* | 3% | 15µM* | 43*
O=C(O)CC1(CC(=O)Nc2cc3ccccc3cn2)CCCCC1 | -2% | 1% | 2 | 6% | 2% | 2
C=CCn1c(O)c(N=Nc2ccccc2O)c2ccccc21 | -1% | 9.3µM* | . | . | 62% | .
CC1Cc2ccccc2N1CC(=O)Nc1ccc(Cl)c(S(=O)(=O)N(C)C)c1 (stereo unspecified) | -2% | 9.3µM* | -3 | . | -54% | -1
COc1ccccc1N(C(=O)c1ccco1)C(C(=O)NC1CCCCC1)c1cc(OC)c(OC)c(OC)c1 (stereo unspecified) | 1% | 0% | -3 | -3% | ? | 4
COc1cccc(OCCNC(=O)c2ccc(C)cc2)c1 | 1% | 29% | 27* | -7% | 33% | 40*
O=C(c1cc2c(=O)n3ccccc3nc2s1)N1CCOCC1 | -1% | 111% | 22* | 3% | 5.2µM* | 39*
SMILES | SARS PLpro yeast | Pf growth 48h | CHX counter | NS1 function inh | Pf growth 96h | Shiga inhibitor
COc1ccc(Nc2nc(N3CCCC3)nc3ccccc23)c(OC)c1 | -4% | 6.6µM* | -4 | -37% | . | 17
CSc1ccccc1NC(=O)Nc1cccc(Cl)c1 | -8% | -17% | 41* | -15% | . | 84*
CC1=Nc2cc(C(=O)NCC3CCCO3)ccc2Sc2ccc(C)cc21 (stereo unspecified) | 0% | ? | -2 | -3% | -5% | -5
COc1cccc(C(=O)NOCc2ccccc2)c1OC | 2% | 290% | . | . | 335% | .
O=c1c2ccccc2[nH]c(=S)n1-c1cccc(S(=O)(=O)N2CCCC2)c1 | -3% | -22% | -3 | 12% | ? | -3
O=C(Cc1ccccc1)Nc1cccc(-c2nnc(-c3ccco3)o2)c1 | -13% | 6% | 30* | -6% | -14% | 86*
Cc1cc(Cn2ccnc2)c(C)c([N+](=O)[O-])c1Cn1ccnc1 | 0% | 10µM* | -2 | 3% | ? | -3
O=C(CCS(=O)(=O)c1cccs1)Nc1ccc(C(=O)NC2CCCC2)cc1 | -1% | -36%[1.15 µM] | -3 | 8% | ? | 22
Cn1cc(CNC(=O)CC2C(=O)NCCN2CC(C)(C)C)cn1 (stereo unspecified) | 0% | 32% | -1 | 2% | 4% | -6
O=C(NCCO)C(=O)NCC1OCCCN1S(=O)(=O)c1ccc2c(c1)OCCO2 (stereo unspecified) | -6% | 13% | 1 | 8% | 22% | -11
N#Cc1c(NC(=O)CCCC(=O)O)sc2c1CCCCC2 | 5% | 81% | 34* | 9% | 25% | 112*
CCCCOc1ccc(C(=O)C(CN2CCOCC2)c2ccccc2)cc1 (stereo unspecified) | -35% | ? | 0 | -24% | ? | 9
Cc1ccccc1Cn1nnc(C(=O)Nc2cccc(C)c2C)c1N | -31% | ? | 30* | -66% | -14% | 30
CCOC(=O)Cn1ccc(NC(=O)c2ccc(F)cc2)n1 | 0% | 32% | 5 | 1% | ? | 2
O=S(=O)(/C=C/c1ccccc1)N1CCN(c2nc(-c3cccnc3)nc3ccccc23)CC1 | -1% | ? | -8 | 10% | ? | -12
CCOCCCn1c(=NC(=O)c2ccco2)c(C(=O)OCC)cc2c(=O)n3cccc(C)c3nc21 | 0% | 0% | -3 | 8% | ? | -7
O=C(NN=C1CCCC1)c1ccc(Cl)cc1 | -1% | -1% | 41* | 2% | 15% | 72*
COc1ccc(OC)c(C(=O)COC(=O)COc2ccccc2F)c1 | -1% | 11% | . | . | 19% | .
Cc1ccc(-c2cccc(OC(=O)c3ccccc3F)c2)cc1 | 8% | 33% | 2 | -9% | 26% | -7
CN1CCN(c2ccc(S(=O)(=O)N3CCCCC3)cc2NC(=O)c2ccc(F)cc2F)CC1 | 10% | ? | -2 | -9% | ? | -12
CN(C(=O)c1ccc(NC(=O)Cc2ccc(NC(=O)C3CCN(C(=O)C4CC4)CC3)cc2)cc1)C1CC1 | -5% | ? | . | . | 0% | .
